# Source: PubChem BioAssay AID463190 (Sanford-Burnham Center for Chemical Genomics, 2010)
# Among all 330,000 compounds or so, about 7,300 (2.2%) were called active.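 The calls were made as follows: active = inhibition of at least 40%; inactive = the rest.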 Only a selection was taken, and actives are over-represented in it overall.
# Assay: growth inhibitors of tim10-1 mutant yeast, primary screen, luminescence, uHTS (AID 463190);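 also: mutant grown at 25 °C; 0% = DMSO wells with yeast and 100% = wells holding no yeast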
# Details: S. cerevisiae tim10-1 ts strain growth, BacTiter-Glo, 24 h; at 20 µM; active compounds read high
row,Structure (SMILES),inhibition
1,Cn1c(C(=O)N2CCCC(C(=O)NCc3ccccc3)C2)cc2sccc21 (stereo unspecified),-2.21% (inactive)
2,Cc1cc(C)cc(OCC(=O)NCc2cc(C)nc3ccccc23)c1,20.5% (inactive)
3,COCCNc1nc(-n2nc(C)cc2C)nc2sc3c(c12)CCCC3,30.3% (inactive)
4,O=C(/C=C/c1ccc(Cl)c([N+](=O)[O-])c1)c1cccnc1,46.1% (active)
5,O=C(c1ccc(F)cc1)n1c(=S)nc2ccccn21,26.9% (inactive)
6,CCOC(=O)c1cccc(NC(=O)CCOc2ccccc2)c1,12.6% (inactive)
7,N/C(=N\OC(=O)c1ccc([N+](=O)[O-])cc1)c1ccccn1,37.6% (inactive)
8,O=C(NNC(=S)NC(=O)c1cn(-c2ccccc2)nc1-c1ccccc1)c1ccncc1,13.6% (inactive)
9,CCOCCn1c(-c2ccccc2)nc2ccccc21,-13.4% (inactive)
10,COc1ccc(NC(=O)C2C3CCC(O3)C2C(=O)O)cc1OC (stereo unspecified),-1.54% (inactive)
11,O=S(=O)(Nc1ccc(O)c2ccccc12)c1ccc(OC(F)(F)F)cc1,42.5% (active)
12,FC(F)(F)Oc1ccc(NC(=S)NCc2ccccc2)cc1,41.8% (active)
13,CN(C)CCCCCN(C)Cc1cc2ccccc2o1,18.5% (inactive)
14,CN1C/C(=C/c2cccs2)C(=O)/C(=C\c2cccs2)C1,19.2% (inactive)
15,COC(=O)C(C)NC(=O)COc1ccc2ccccc2c1 (stereo unspecified),8.45% (inactive)
16,CCOc1ccccc1Nc1nnc(SCC(=O)Nc2cc(C)on2)s1,14.3% (inactive)
17,CCOC(=O)C(=CNc1cccc(C)n1)C(=O)OCC,-6.8% (inactive)
18,CC(=O)c1cccc(OCC(=O)OCC(=O)Nc2cc(S(=O)(=O)N3CCCCC3)ccc2C)c1,1.6% (inactive)
19,FC(F)(F)c1ccc(CN2C[C@@H]3C(c4ccccc4)C4(c5ccccc5)CC3(C4)[C@H]2c2ccccc2)cc1 (stereo partly specified),28.9% (inactive)
20,O=C(Nc1cccc(F)c1)NC1CCCc2ccccc21 (stereo unspecified),30.5% (inactive)
21,CCOc1cc(C(=O)Nc2ncccn2)cc(OCC)c1OCC,8.23% (inactive)
22,CC1CCCN(C(=O)c2ccc3c(c2)C(=O)N(CCC2=CCCCC2)C3=O)C1 (stereo unspecified),24.8% (inactive)
23,COc1ccccc1CN(C)C(=O)C1(c2ccc(Cl)cc2)CC1,3.3% (inactive)
24,COc1ccc(-c2oc3ncnc(NCCCO)c3c2-c2ccc(OC)cc2)cc1,9.86% (inactive)

row,Structure (SMILES),inhibition
1,Cc1ccc2c(c1)N(CCCC(=O)NCc1cccnc1)C(=O)CO2,-19.6% (inactive)
2,S=C(NCC1COc2ccccc2O1)Nc1ccc(Br)cc1 (stereo unspecified),7.9% (inactive)
3,Cc1ccc(NC(=O)CCOc2ccccc2)cc1S(=O)(=O)Nc1ccccc1Cl,43.7% (active)
4,CC(OC(=O)c1ccccc1OCc1ccc(Cl)cc1)C(N)=O (stereo unspecified),-12.2% (inactive)
5,O=C(CSc1ncn[nH]1)Nc1ccc(Br)cc1Br,-12.6% (inactive)
6,COc1ccc(CCOC(=O)CNC(=O)c2ccc(Cl)cc2Cl)cc1,18.1% (inactive)
7,O=C(CSc1ncn[nH]1)N/N=C/c1ccc(F)cc1,-11.2% (inactive)
8,O=C(Nc1cccc(Cl)c1)c1cncn1-c1ccc(F)cc1,41.7% (active)
9,Cc1ccccc1CC1(CO)CCCN(C(=O)c2cc(-c3ccccc3)no2)C1 (stereo unspecified),42.6% (active)
10,O=C(c1cccc(Cl)c1)N1CCN(Cc2ccccc2)CC1,-7.29% (inactive)
11,Cc1cccc(NC(=S)NC23CN4CN(CN(C4)C2)C3)c1,10% (inactive)
12,CC(C)C(O)C1CCN(Cc2nc(Cc3ccccc3Cl)no2)CC1 (stereo unspecified),15.8% (inactive)
13,Cc1nc2ccc(C(=O)N3CCSCC3)cc2s1,4.92% (inactive)
14,Cc1cc(NC(=O)CCS(=O)(=O)c2ccc(F)cc2)no1,-5.29% (inactive)
15,CCOC(=O)c1c(-c2ccccc2)oc2ccc(OCC(N)=O)cc12,18.7% (inactive)
16,Fc1ccccc1-c1cc2cc3c(cc2cn1)OCO3,-19.8% (inactive)
17,CCCCCCC(=O)Nc1nc(C)c(-c2csc(Nc3cccc(OC)c3)n2)s1,14.8% (inactive)
18,O=C(CSC(=S)N1CCOCC1)c1cc(Br)cc(Br)c1O,50.1% (active)
19,CCc1nc(C)cn1S(=O)(=O)c1cc([N+](=O)[O-])ccc1Cl,53.6% (active)
20,Cc1ccc(NC(=S)N/N=C2/CCCc3c(C)cc(C)cc32)cc1,9.99% (inactive)
21,O=C(c1ccc2nc(N3CCOCC3)sc2c1)N1CCN(c2ccc(Cl)cc2)CC1,49.1% (active)
22,O=C(Nc1ccccc1)O/N=C1\CCCCC1c1ccc([N+](=O)[O-])cc1[N+](=O)[O-] (stereo unspecified),24.7% (inactive)
23,CCOC(=O)C/C(C)=N\Nc1ccc([N+](=O)[O-])cc1[N+](=O)[O-],44.5% (active)
24,O=C(CCCC(=O)N1CCN(c2cccc(Cl)c2)CC1)c1ccccc1,29.5% (inactive)

row,Structure (SMILES),inhibition
1,CCC1(C)NC(=O)N(CC(=O)N2CCN(c3cccc(Cl)c3)CC2)C1=O (stereo unspecified),9.91% (inactive)
2,Cn1c2ccccc2c(=O)c2c(O)cccc21,6.4% (inactive)
3,CCOc1ccc(NC(=O)[C@H](C)NC(=O)C2CC(=O)N(c3ccc(OC)cc3)C2)cc1 (stereo partly specified),-6.36% (inactive)
4,COc1cccc(CN(C)CC2CCCN(CCc3ccc(Cl)cc3)C2)c1OC (stereo unspecified),-21.5% (inactive)
5,Cc1cc(C)cc(NC(=S)NCc2ccc(F)cc2)c1,23.8% (inactive)
6,CC[C@H](C)C(=O)N[C@H]1CCCN1C(=O)/C=C/c1ccccc1,-0.774% (inactive)
7,O=C(CCNS(=O)(=O)c1ccccc1C(F)(F)F)NCc1ccc2c(c1)OCO2,23.1% (inactive)
8,COc1ccc(CN2C(=O)C(C)S/C2=N/N=C/c2ccco2)cc1 (stereo unspecified),19.3% (inactive)
9,Cc1nn(-c2ccccc2)c(Cl)c1/C=C/C(=O)c1ccc(O)cc1,0.354% (inactive)
10,Cc1c(C)n(Cc2ccc(Cl)cc2)c2ccc(C(=O)NCCCN3CCOCC3)cc12,5.97% (inactive)
11,CSCCC1NC(=O)N(CC(=O)Nc2cccc(S(=O)(=O)N3CCCCCC3)c2)C1=O (stereo unspecified),10.1% (inactive)
12,CCN(Cc1ccccc1)C(=O)CCS(=O)(=O)c1ccc2c(c1)oc(=O)n2C,-13% (inactive)
13,COc1ccc(C2CC(c3ccc(C)cc3)Nc3ncnn32)cc1 (stereo unspecified),31.2% (inactive)
14,COC(=O)CSc1snnc1-c1ccc(Cl)c(Cl)c1,47.3% (active)
15,C/C=C(\C)C(=O)NCCN1C2=NC[C@H](Cc3ccc(O)cc3)N2C[C@@H]1Cc1ccc(OC)cc1,-7.43% (inactive)
16,COc1ccc(C(C(=O)NC2CCCCC2)N(C(=O)Cc2c[nH]c3ccccc23)c2ccccc2)cc1OC (stereo unspecified),13.4% (inactive)
17,COc1cc(Cl)c(C)cc1NC(=O)CSc1nnc(-c2cccnc2)n1Cc1ccco1,22.4% (inactive)
18,CC(C)c1cc(C(N)=O)c(NC(=O)c2cccc(COc3ccc(Br)cc3)c2)s1,40.9% (active)
19,CC(C)CC(=O)NC(=S)Nc1ccc(F)cc1F,49.5% (active)
20,CCn1nccc1C(=O)Nc1ccc(Cl)c(Cl)c1,44% (active)
21,CC(C)CCN1CCC(C)(NC(=O)c2ccccc2)C1=O (stereo unspecified),10.4% (inactive)
22,CCOC(=O)c1sc(=NC(=O)/C=C/c2cccs2)n(C)c1C,9.93% (inactive)
23,COc1ccc(C(C#N)(CC(=O)O)c2cnccn2)cc1OC (stereo unspecified),-2.88% (inactive)
24,O=C(COc1cccc(F)c1)Oc1ccc(C(=O)c2ccccc2)cc1,-0.003% (inactive)

row,Structure (SMILES),inhibition
1,CC(=O)Nc1ccc(Sc2ccccc2C(=O)N2CCCC2)cn1,7.35% (inactive)
2,COc1ccc(Nc2nc(N)nc(CSC(=S)N3CCC(C)CC3)n2)cc1,46.2% (active)
3,CCc1nn(CCCC(=O)Nc2ccc(C)cc2C)c(=O)c2cc3occc3n12,41.6% (active)
4,COc1ccc(-c2nc3ccccc3c(=O)n2CCc2ccc(O)cc2)cc1,25.8% (inactive)
5,O=C(NC1(C(F)(F)F)NC(=O)N(C2CCCCC2)C1=O)c1ccco1 (stereo unspecified),9.83% (inactive)
6,CC(c1ccco1)N(C(=O)Nc1ccccc1)C1CCCCC1 (stereo unspecified),48.1% (active)
7,CCN1/C(=C\c2ccc3ccccc3[n+]2CC)Sc2cc(C)ccc21,65.2% (active)
8,COc1cc([N+](=O)[O-])ccc1NC(=O)CN1CCCC1,6.08% (inactive)
9,N/C(=N\OC(=O)CCc1ccccc1)c1cccnc1,21.7% (inactive)
10,Cc1c(C(=O)NCCN2CCOCC2)sc2nc(-c3ccc(F)cc3)cn12,4.04% (inactive)
11,Cc1ccsc1C(=O)NCCc1ccco1,-19% (inactive)
12,CC1=NNC(=O)C1CC(=O)N/N=C/c1ccncc1 (stereo unspecified),7.67% (inactive)
13,Cc1ccc(N2C(=O)C3C4C=CC(CC4)C3C2=O)cc1Br (stereo unspecified),6.71% (inactive)
14,COc1ccc(C(=O)c2c3ccc([N+](=O)[O-])cc3[n+]([O-])n2CCCN)cc1,1.86% (inactive)
15,Cc1cccc(NC(=S)Nc2ccc3cn[nH]c3c2)c1,15.4% (inactive)
16,COc1ccc(-n2c(=S)[nH]c3sc4c(c3c2=O)CCc2ccccc2-4)cc1,6.58% (inactive)
17,O=C(Nc1ccc2sc3ccccc3c(=O)c2c1)c1ccccc1Cl,4.71% (inactive)
18,OC(CNCC1CCCO1)Cn1c2ccc(Br)cc2c2cc(Br)ccc21 (stereo unspecified),45.7% (active)
19,Cc1ccc(C(=O)NCC(=O)OCC(=O)Nc2cccc(S(=O)(=O)N3CCCC3)c2)cc1C,-7% (inactive)
20,CC1CCN(S(=O)(=O)c2ccc3c(ccn3CC(=O)O)c2)CC1,6.77% (inactive)
21,COc1ccc(CNC(=O)C[C@H]2C[C@H](C(=O)N3CCOCC3)[C@@]3(CCC4CCCC4)c4[nH]c5ccc(Cl)cc5c4CCN3C2=O)cc1OC,17% (inactive)
22,O=c1c(Cl)c(NCc2ccc(F)cc2Cl)cnn1C12CC3CC(CC(C3)C1)C2,43.1% (active)
23,CCOC(=O)c1c(C)oc2cc(Sc3ccccc3)c(O)c(O)c12,34.3% (inactive)
24,NC(=O)c1ccsc1NC(=O)c1ccco1,-3.6% (inactive)
